KDM5B inh: blocks human KDM5B histone demethylase activity; Q9UGL1; KDM5B demethylase, FDH-coupled NADH fluorescence (FDH is formaldehyde dehydrogenase); Potency, µM (series often up to 57.7 µM), most hits filed as inhibitors; actives 2.6% (n = 220,000); AID 1347165; active means well fitted inhibition curve with a large enough effect; further: nearly all actives have a fitted effect of over 70% in size
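qHTS format, multiple compound concentrations. Buffer 50 mM HEPES pH 7.5/0.01% Tween-20; 200 nM KDM5BΔAP final; 10 min compound preincubation; substrate-mix levels 12.5 µM peptide, 25 µM α-KG, 0.25 mM NAD⁺; 30 min RT; ΔRFU.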
Hits are given with their value. The entries come from a sample that favours hits as a whole.

What do the screens show for `COCCN1CCC(N2CCN(C(=O)CCCc3ccccc3)CC2)C1=O` (stereo not given)?
KDM5B inh: inactive

Results for COc1ccccc1C(C)NC(=O)c1nn(C(C)C)c(=O)c2ccccc12 (stereo not given) ?
KDM5B inh: inactive

How did Cc1ccc(S(=O)(=O)N2CCC(CCC(=O)NCc3cccc(C)c3)CC2)cc1 do in these assays?
KDM5B inh: inactive

Results for COC(=O)c1ccoc1COC(=O)CCc1ccc(OC)c(OC)c1 ?
KDM5B inh: inactive

How did CC(=O)c1cccc(S(=O)(=O)NCc2c(C)nn(Cc3ccccc3)c2C)c1 do in these assays?
KDM5B inh: inactive

What do the screens show for `CN(C)C[C@@H]1CN(Cc2ccccc2)C[C@H]1NS(=O)(=O)c1cccnc1`?
KDM5B inh: inactive

How did c1csc(-c2ccnc3nc(C4CCC4)nn23)c1 do in these assays?
KDM5B inh: inactive

How did O=C(NCCCc1ccccc1)c1cc2n(n1)CC(c1ccc3c(c1)OCO3)OC2 (stereo not given) do in these assays?
KDM5B inh: inactive

Results for CCCc1cc(C(=O)N2CCC3(CC2)CN(C(C)CCC)C(=O)O3)n[nH]1 (stereo not given) ?
KDM5B inh: 28.2µM

Results for O=C(NCCN1CCOC1=O)c1cn(CCC2CCCCN2)nn1 (stereo not given) ?
KDM5B inh: inactive

What do the screens show for `CNC(=O)c1cccc(-c2cnc(Nc3cccc(F)c3)c3c2CCO3)c1`?
KDM5B inh: 31.6µM

How did O=C(NCc1ccccc1F)c1ccccc1-c1ccccc1 do in these assays?
KDM5B inh: inactive

How did CCCc1cc(=O)[nH]c(SCc2nc(-c3ccc(OC)c(OC)c3)no2)n1 do in these assays?
KDM5B inh: inactive

Results for O=C(Cn1ccn2nc(-c3ccc(F)cc3)c(CO)c2c1=O)NCc1ccccc1Cl ?
KDM5B inh: 28.2µM

How did O=C(NC1CCCC1)NC1CCN(c2nc3ncccc3o2)CC1 do in these assays?
KDM5B inh: 35µM

What do the screens show for `COc1ccccc1-c1nocc1CCC(=O)O`?
KDM5B inh: inactive

How did CCc1cc2c(N)c(C(=O)c3ccccc3)sc2nc1C do in these assays?
KDM5B inh: inactive

Results for c1cn(CCc2noc(C3CCCO3)n2)c(-c2nc3c(s2)CCCC3)n1 (stereo not given) ?
KDM5B inh: 31.6µM

What do the screens show for `CCn1c(SCc2nc(-c3ccccc3OC)no2)nnc1-c1ccco1`?
KDM5B inh: inactive

How did Cn1nccc1-c1ccc2ncn(-c3ccc(F)cc3F)c(=O)c2n1 do in these assays?
KDM5B inh: 40µM

What do the screens show for `COc1ccc(NC(=O)C(C)n2cccn2)cc1OC(F)F` (stereo not given)?
KDM5B inh: inactive

Results for Cn1cc(-c2ccncc2)cc1C(=O)N1CCN(c2ccccn2)CC1 ?
KDM5B inh: inactive

What do the screens show for `Cc1ccc(C2Cn3nnc(-c4noc(-c5ccoc5)n4)c3CO2)cc1` (stereo not given)?
KDM5B inh: inactive

What do the screens show for `CN(Cc1cnn(C)c1)c1ccc(-c2nc(COc3ccccc3)no2)cn1`?
KDM5B inh: inactive

Results for CC(C)(C(=O)O)c1cnc(N2CCN(CCO)CC2)nc1N1CCOCC1 ?
KDM5B inh: inactive

What do the screens show for `O=C(NCCc1ccc(Cl)cc1)c1nc2sccn2c1Br`?
KDM5B inh: inactive

Results for CCOc1ccc(-c2cc3c(=O)n(CCNC(=O)c4ccc(Cl)cc4)ccn3n2)cc1 ?
KDM5B inh: inactive

Results for CN(Cc1cc(=O)n2cc(Cl)ccc2n1)Cc1ccc(F)cc1F ?
KDM5B inh: inactive

What do the screens show for `COc1ccc(CCNC(=O)c2noc(-c3ccccc3F)n2)cc1OC`?
KDM5B inh: inactive

Results for COc1ccc(C(=O)N[C@H]2CO[C@H]3[C@@H]2OC[C@@H]3n2nnnc2-c2cccc(OC)c2)cc1 ?
KDM5B inh: inactive

What do the screens show for `COCCN1C(=O)CS(=O)C12CCN(C(=O)c1ccc3cc[nH]c3c1)CC2` (stereo not given)?
KDM5B inh: 18µM

How did OCCNCc1ccc(-c2ccccc2)o1 do in these assays?
KDM5B inh: inactive

Results for COc1cccc(-c2cc3c(ccn3Cc3cccnc3)c(C3=CCOCC3)n2)c1OC ?
KDM5B inh: 28.2µM

Results for CCOc1ccc(CCNC(=O)c2noc(C)c2Cn2nc(C)cc2C)cc1OCC ?
KDM5B inh: inactive

Results for N#CC1CCN(C(=O)C2CCc3nnc(-c4ccc(Cl)cc4Cl)n32)CC1 (stereo not given) ?
KDM5B inh: inactive

Results for Cc1nc(C2CC(O)C2)cc(N2CCN(CCc3ccccc3)CC2)n1 (stereo not given) ?
KDM5B inh: inactive

How did O=C(NC1CCN(c2cc(-c3ccccc3)[nH]n2)CC1)c1ccc2ncccc2c1 do in these assays?
KDM5B inh: inactive

Results for O=C(N[C@@H]1CN(c2ccncn2)C[C@H]1CO)c1ccco1 ?
KDM5B inh: inactive

Results for CC(C)C(=O)Nc1ccc(Cl)c(Cl)c1 ?
KDM5B inh: inactive

What do the screens show for `O=C1CSc2ccc(C(=O)OCC(=O)c3cccs3)cc2N1`?
KDM5B inh: inactive

How did COc1ccc(C)cc1NC(=O)[C@H]1CCC[C@H]1NC(=O)c1cnc(C)cn1 do in these assays?
KDM5B inh: inactive

Results for CC(C)CCC(=O)N1CCCC(CN2CCN(c3ccccn3)CC2)C1 (stereo not given) ?
KDM5B inh: inactive

How did CC1(C(=O)NCc2ccccc2)CN(Cc2ccccc2)Cc2ccc(N3CCOCC3)nc21 (stereo not given) do in these assays?
KDM5B inh: 22.4µM

How did CCCN(CC1CCOC1)C(=O)c1ccc(F)c(Cl)c1 (stereo not given) do in these assays?
KDM5B inh: inactive

What do the screens show for `CC(C)c1cccc(C(C)C)c1NC(=O)c1nn(C)c(=O)c2ccccc12`?
KDM5B inh: inactive

Results for Cc1n[nH]c(C)c1C(N)C(=O)NCCc1cccc(C(F)(F)F)c1 (stereo not given) ?
KDM5B inh: inactive

What do the screens show for `CCC(CC)CN1CC2(CCN(C(=O)c3cn4cccnc4n3)CC2)OC1=O`?
KDM5B inh: 32µM

Results for CC(C)c1ccc(S(=O)(=O)N2CCN(Cn3ncc4ccccc4c3=O)CC2)cc1 ?
KDM5B inh: inactive

What do the screens show for `O=C(c1ccncc1)N1CCc2nc3cc(-c4ccccc4Cl)[nH]n3c(=O)c2C1`?
KDM5B inh: 16µM

How did O=C(C1CC(=O)N(C2CCCC2)C1)N1CCN(c2ccc(Cl)cn2)CC1 (stereo not given) do in these assays?
KDM5B inh: 32µM

What do the screens show for `Cc1ccc(CN2CCc3nc(C4CC4)nc(-c4ccc(O)cc4)c3CC2)cc1`?
KDM5B inh: inactive

What do the screens show for `COc1ncccc1-c1cnc2[nH]cc(CC(=O)Nc3ccccc3)c2c1`?
KDM5B inh: 35µM

Results for CCOC(=O)C(C)Oc1ccc2c(=O)c(Oc3ccc(OCC)cc3)c(C)oc2c1 (stereo not given) ?
KDM5B inh: inactive

How did COCCN1C(=O)c2cccn2CC1CNC(=O)c1ccc(OC)c(OC)c1 (stereo not given) do in these assays?
KDM5B inh: inactive

What do the screens show for `COc1cc(OC)c2c(C)c(CC(=O)NC3CCCCCCC3)c(=O)oc2c1`?
KDM5B inh: inactive

Results for Cc1ccccc1CCC1CCCN(C(=O)c2cccc(O)c2C)C1 (stereo not given) ?
KDM5B inh: inactive

Results for CCNC(=O)c1cc(-c2ccccc2)nc2ccccc12 ?
KDM5B inh: inactive
